Assay outcomes (PubChem BioAssay)
KLK7 zymogen act – proKLK7 zymogen activators, primary screen, biochemical, fluorescence intensity; Kallikrein-7 (Homo sapiens), P49862; purified proKLK7, EDANS-DABCYL substrate fluorescence; 100% is mature enzyme control, 0% vehicle; activation, % at 7 µM; actives 0.9% (n = 370,000);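 active = activation above the mean of all tested compounds plus 3 SD, computed per campaign excluding outliers beyond control limits, cut at about 13% in these data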
PLCb3 inh – human PLC-beta3 inhibitors, primary screen, biochemical, fluorescence | Purified PLC-beta3, fluorogenic substrate | actives 0.18% (n = 370,000) | inhibition, % at 12.2 µM
PLC-gamma1 inh – PLC-gamma1 enzyme inhibitors, primary screen, biochemical, fluorescence, purified enzyme; 1-phosphatidylinositol 4,5-bisphosphate phosphodiesterase gamma-1 (Homo sapiens), P19174; actives 0.84% (n = 370,000); AID 720700, 2013; fluorogenic substrate; inhibition, % at 12.2 µM; in the data active = inhibition above about 9.5%
Target sequence (P19174 whole entry, looked up): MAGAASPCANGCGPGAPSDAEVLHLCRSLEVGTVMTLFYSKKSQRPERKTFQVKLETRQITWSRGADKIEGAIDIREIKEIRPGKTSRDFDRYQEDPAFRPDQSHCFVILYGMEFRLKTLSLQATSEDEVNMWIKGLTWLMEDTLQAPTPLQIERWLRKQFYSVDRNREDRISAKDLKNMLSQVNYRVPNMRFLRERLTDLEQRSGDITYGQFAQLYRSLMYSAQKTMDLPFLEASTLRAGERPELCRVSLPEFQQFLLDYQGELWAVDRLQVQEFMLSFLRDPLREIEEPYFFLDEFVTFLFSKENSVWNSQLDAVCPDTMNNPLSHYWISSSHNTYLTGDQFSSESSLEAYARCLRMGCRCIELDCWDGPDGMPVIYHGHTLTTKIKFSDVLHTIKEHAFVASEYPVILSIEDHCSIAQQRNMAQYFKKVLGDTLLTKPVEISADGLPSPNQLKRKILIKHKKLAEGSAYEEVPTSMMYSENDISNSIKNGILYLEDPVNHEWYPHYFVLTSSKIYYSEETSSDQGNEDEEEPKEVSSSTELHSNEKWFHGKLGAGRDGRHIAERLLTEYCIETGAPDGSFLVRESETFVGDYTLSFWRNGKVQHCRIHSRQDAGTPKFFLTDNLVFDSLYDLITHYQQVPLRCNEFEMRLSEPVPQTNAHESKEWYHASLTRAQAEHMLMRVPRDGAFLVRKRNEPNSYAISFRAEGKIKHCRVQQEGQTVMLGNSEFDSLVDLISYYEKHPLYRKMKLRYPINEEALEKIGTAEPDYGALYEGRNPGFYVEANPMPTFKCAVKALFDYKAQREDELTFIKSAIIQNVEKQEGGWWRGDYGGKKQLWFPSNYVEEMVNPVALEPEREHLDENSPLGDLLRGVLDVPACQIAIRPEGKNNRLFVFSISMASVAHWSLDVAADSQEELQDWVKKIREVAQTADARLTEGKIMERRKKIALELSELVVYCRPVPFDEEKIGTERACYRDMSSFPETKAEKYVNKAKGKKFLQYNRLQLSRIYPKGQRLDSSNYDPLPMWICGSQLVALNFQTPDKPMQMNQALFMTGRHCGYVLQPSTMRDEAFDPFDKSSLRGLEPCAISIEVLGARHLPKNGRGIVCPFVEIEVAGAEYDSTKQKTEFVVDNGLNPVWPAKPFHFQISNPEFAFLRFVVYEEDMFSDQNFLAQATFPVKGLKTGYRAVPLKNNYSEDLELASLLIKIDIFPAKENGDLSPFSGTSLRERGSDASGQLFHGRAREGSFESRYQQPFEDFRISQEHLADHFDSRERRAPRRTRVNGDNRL
ADAM17 inh – ADAM17 inhibitors, primary screen, biochemical, QFRET. Disintegrin and metalloproteinase domain-containing protein 17 (Homo sapiens), P78536. recombinant ADAM17, EDANS/DABCYL FRET peptide cleavage. inhibition, % at 6.95 µM. actives 0.83% (n = 370,000). AID 720648, 2013;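 active = inhibition above the mean of compounds lying between control limits plus 3 SD, set per campaign, cut at about 8.5% in these data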
ADAM10 inh – human ADAM10 inhibitors, primary screen, biochemical, QFRET, HTS; Disintegrin and metalloproteinase domain-containing protein 10 (Homo sapiens), O14672; recombinant ADAM10, EDANS/DABCYL FRET peptide cleavage, 3 h; inhibition, % at 7 µM; actives 0.62% (n = 370,000);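 active = inhibition above a per-campaign cutoff equal to the mean of compounds falling between control-based bounds plus 3 SD, cut at about 20% in these data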
PLCg1 ctr – PLC-gamma1 enzyme inhibitors, counter-screen for PLC-beta3 inhibitor project, biochemical, fluorescence; inhibition, % at 12.3 µM; shares compounds with PLC-gamma1 inh; actives 3.1% (n = 3,300); purified PLC-gamma1, fluorogenic substrate; in the data active = inhibition above about 9.5%
PLCbeta3 conf – PLC-beta3 inhibitor confirmation, biochemical, fluorescence, purified enzyme. shares compounds with PLC-gamma1 inh. fluorogenic substrate fluorescence. inhibition, % at 12.3 µM. actives 1% (n = 3,300). AID 743261, 2014
Large screens that a line does not name were inactive (follow-up assays come after a bar, where shown); ! = not confirmed by another sample. This is a sample that favours compounds with a hit; in the whole collection about 2.9% have one here. Rule as the data show it, unless noted: active = inhibition above about 11%; inactive = the rest.

COc1ccc(-c2cc(-c3ccccc3O)[nH]n2)cc1	none
COc1cccc(C(=O)NNC(=O)CCN2CCN(c3ccccc3)CC2)c1	PLCb3 inh 13 | PLCg1 ctr inactive | PLCbeta3 conf inactive
c1coc(-c2nnc3sc(Cc4cccs4)nn23)c1	PLC-gamma1 inh 20 | PLCg1 ctr inactive | PLCbeta3 conf inactive
CC[C@H](C(=O)Nc1ccccc1N1CCCC1)c1ccccc1	none
COc1ccc(-c2nnc(SCC(=O)Nc3ccc(S(=O)(=O)Nc4cc(C)nc(C)n4)cc3)n2-c2ccc(OC)cc2)cc1	none
CC(C)N1CCCCC(NC(=O)c2ccc(F)c(F)c2)C1=O (stereo not drawn)	none
COc1cc(CNCCO)cc(Cl)c1OCc1ccccc1Cl	none
CN(C)CCCN(CCCN(C)C)C(=S)Nc1ccc(S(=O)(=O)N2CCOCC2)cc1	PLC-gamma1 inh 11 | PLCg1 ctr inactive | PLCbeta3 conf inactive
COc1cccc(CNCCO)c1OCc1ccccc1Cl	PLC-gamma1 inh 11 | PLCg1 ctr inactive | PLCbeta3 conf inactive
Cc1cnc(C(=O)OCC(=O)Nc2ccc(Cl)cc2)cn1	PLC-gamma1 inh 12 | PLCg1 ctr inactive | PLCbeta3 conf inactive
Cc1cc2n(n1)SC(Nc1ccc(F)cc1)N2 (stereo not drawn)	PLC-gamma1 inh 10 | PLCg1 ctr inactive | PLCbeta3 conf inactive
CCOC(=O)c1ccc(NC(=O)c2nc[nH]c2C(=O)N[C@@H](CC(C)C)C(=O)OC(C)(C)C)cc1	none
C[C@H](CO)N1C[C@H](C)[C@@H](CN(C)C(=O)c2ccccc2)OCc2cn(nn2)CCCC1=O	PLCb3 inh 11.1 | PLCg1 ctr inactive | PLCbeta3 conf inactive
CCCC#Cc1ccc(CC[C@H]2O[C@H]3CC[C@@H](CO)O[C@H]3C[C@H]2NC(=O)CN2CCOCC2)cc1	none
O=C(CCc1ccc(Oc2cc([N+](=O)[O-])cc([N+](=O)[O-])c2)cc1)N1CCCCC1	none
c1ccc(CCn2c(SCc3ccccc3)nnc2-c2ccncc2)cc1	PLC-gamma1 inh 9.9 | PLCg1 ctr inactive | PLCbeta3 conf inactive
O=C(Nc1ccc(F)cc1)OCc1cn(Cc2ccc(F)cc2F)nn1	none
C[C@H](NC(=O)Cc1cccc2ccccc12)C(=O)N1CCOCC1	none
O=C(O)CCCN1C(=O)/C(=C\c2ccco2)SC1=S	PLC-gamma1 inh 14.6 | PLCg1 ctr 23.1 | PLCbeta3 conf inactive
CCOc1ccc(-c2cc(C(=O)NC3CCCCC3)[nH]n2)c(C)c1	PLCb3 inh 12 | PLCg1 ctr inactive | PLCbeta3 conf inactive
O=C(/C=C(\Nc1ccccc1)c1ccccc1)c1ccccc1	none
COc1ccc(C[N+]2=C(N)NC3=C4CCCCC4n4c(=O)n(-c5ccccc5)c(=O)n4C3C2)c(OC)c1 (stereo not drawn)	none
CCn1c(O)c(N=NC(=O)c2ccc(CSc3nncn3C)cc2)c2ccccc21	PLC-gamma1 inh 11 | PLCg1 ctr inactive | PLCbeta3 conf inactive
CN(C)S(=O)(=O)c1cccc(C(=O)NCC(C)(C)CNC(=O)c2cccc(S(=O)(=O)N(C)C)c2)c1	PLC-gamma1 inh 9.9 | PLCg1 ctr inactive | PLCbeta3 conf inactive
COC(=O)C1=C(C)NC(=O)NC1c1ccccc1Cl (stereo not drawn)	PLC-gamma1 inh 11 | PLCg1 ctr inactive | PLCbeta3 conf inactive
CCn1c(=S)sc2c(=O)n(CC(=O)Nc3cccc(Cl)c3)c(C)nc21	PLC-gamma1 inh 10 | PLCg1 ctr inactive | PLCbeta3 conf 11
CCc1cc(C(=O)NNC(=O)CCl)sc1C	PLC-gamma1 inh 10.6 | PLCg1 ctr inactive | PLCbeta3 conf inactive
COC(=O)c1cc(-c2cccc(OC(F)(F)F)c2)c(=O)n2c1CCC2	none
Cn1cnc(S(=O)(=O)N2CCCCC2c2cc(C(=O)Nc3cccc4c3CCCC4)no2)c1 (stereo not drawn)	none
COc1ccc(Oc2coc3c(CN(C)C)c(O)ccc3c2=O)cc1	none
CCCCNC(=O)NCCCN1CCN(c2ccc(F)cc2)CC1	none
Cc1ccc(CNC(=O)Cn2cccc2C(=O)c2ccccc2)cc1	PLC-gamma1 inh 12 | PLCg1 ctr inactive | PLCbeta3 conf inactive
Cc1ccc(SCC(=O)NCC2CCCO2)cc1 (stereo not drawn)	PLC-gamma1 inh 11 | PLCg1 ctr inactive | PLCbeta3 conf inactive
Cc1cc(NC(=O)COc2ccccc2C(N)=O)no1	PLC-gamma1 inh 9.5 | PLCg1 ctr inactive | PLCbeta3 conf inactive
Cc1cccc(N2CCN(C(=O)C3COc4ccccc4O3)CC2)c1C (stereo not drawn)	none
Cc1ccc(/C=N/n2c(-c3ccccc3)n[nH]c2=S)cc1	none
COC(=O)c1sc2nc(C)cc(C)c2c1N	none
COc1ccccc1NC(=O)COc1ccc(C(=O)OCC(=O)NC(C)(C)C)cc1OC	PLC-gamma1 inh 13 | PLCg1 ctr inactive | PLCbeta3 conf inactive
Cc1nnc(C)n1N=Cc1ccc(Cl)c([N+](=O)[O-])c1	none
O=C(NCc1ccc(F)cc1)C1CCCN(c2cnccn2)C1 (stereo not drawn)	none
CCOC(=O)c1c(C2COc3ccccc3O2)csc1NC(=O)c1ccccc1 (stereo not drawn)	PLC-gamma1 inh 12 | PLCg1 ctr inactive | PLCbeta3 conf inactive
C[C@H]1[C@@H](NC(=O)c2ccc(Cl)cc2)CC[C@@]23CCCN2C(=O)CCC[C@@H]13	none (no result: KLK7 zymogen act)
CCCCN1Cc2c(nc3cc(-c4ccco4)[nH]n3c2=O)C1=O	none
O=C(CCN1C(=O)/C(=C\c2ccco2)SC1=S)Nc1ccc(C(=O)O)c(O)c1	PLC-gamma1 inh 37.4 | PLCg1 ctr 13.7 | PLCbeta3 conf inactive
C[C@@H]1CN([C@H](C)CO)C(=O)CCCn2nncc2CO[C@H]1CN(C)C(=O)Nc1cccc(Oc2ccccn2)c1	PLC-gamma1 inh 9.7 | PLCg1 ctr inactive | PLCbeta3 conf inactive
O=C(c1ccccc1)N1CCN(C2CCCCCC2)CC1	PLC-gamma1 inh 14 | PLCg1 ctr inactive | PLCbeta3 conf inactive
C=CCn1c(SCc2cccc(OC)c2)nnc1-c1ccncc1	PLC-gamma1 inh 12 | PLCg1 ctr inactive | PLCbeta3 conf inactive
Cc1cc(C)cc(OCCCN2CCC(C(O)(c3ccccc3)c3ccccc3)CC2)c1	none
COC(=O)c1cccc(NC(=O)Nc2ccc(Cl)cc2Cl)c1	PLC-gamma1 inh 9.9 | PLCg1 ctr inactive | PLCbeta3 conf inactive
COc1ccc(NC(=O)Cn2c(C(C)C)nc(C)cc2=O)cc1Cl	PLC-gamma1 inh 10 | PLCg1 ctr inactive | PLCbeta3 conf inactive
